GLS inh: blocks human kidney-isoform glutaminase activity. GLS enzymatic activity, qHTS titration. O94925. hit rate 0.21% among 410,000. Potency, µM (doses to about 45.5 µM), actives largely listed as inhibitors
Target sequence (O94925 whole entry, looked up, canonical isoform): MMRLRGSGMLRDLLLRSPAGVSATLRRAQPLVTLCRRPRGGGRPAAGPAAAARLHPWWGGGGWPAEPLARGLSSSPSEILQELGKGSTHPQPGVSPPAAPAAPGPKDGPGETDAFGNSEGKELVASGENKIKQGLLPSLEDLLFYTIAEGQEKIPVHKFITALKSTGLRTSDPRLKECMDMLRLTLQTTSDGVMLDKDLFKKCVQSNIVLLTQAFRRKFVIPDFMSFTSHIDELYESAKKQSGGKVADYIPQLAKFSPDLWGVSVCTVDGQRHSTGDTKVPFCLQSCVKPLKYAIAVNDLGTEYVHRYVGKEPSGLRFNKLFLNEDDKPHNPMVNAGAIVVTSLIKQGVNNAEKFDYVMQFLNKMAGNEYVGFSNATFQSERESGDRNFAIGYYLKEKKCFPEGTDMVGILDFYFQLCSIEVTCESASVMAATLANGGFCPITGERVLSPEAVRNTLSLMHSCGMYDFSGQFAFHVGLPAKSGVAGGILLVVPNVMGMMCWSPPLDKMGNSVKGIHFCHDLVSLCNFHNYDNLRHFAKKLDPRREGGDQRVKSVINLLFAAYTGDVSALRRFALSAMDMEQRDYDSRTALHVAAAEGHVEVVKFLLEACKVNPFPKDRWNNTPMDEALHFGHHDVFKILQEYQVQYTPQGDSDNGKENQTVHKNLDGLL
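hKGA in 45 mM KH2PO4 (pH 8.2), 0.02% Tween-20 with compound, then 1mM L-Glutamine (stock as added) plus glutamate oxidase/HRP/Amplex red coupling mix. Fluorescence read initially and after 30 min at RT; signal change reflects glutamate formation.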
Epigenetic reg: epigenetic control regulation, reporter derepression; murine LDR cells, GFP reporter derepression, 30 h; Potency, µM (doses to about 53.9 µM), actives largely listed as activators; hit rate 0.2% among 280,000; AID 1865; also: nearly all actives have a fitted effect of over 60% in size
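Readout is the number of GFP-expressing murine LDR cells, counted by cytometry following washing. Cells were treated with compound for 30 h at 37 C; the stably integrated CMV-GFP locus is normally silent.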
Vif-APOBEC3G blk: Vif-A3G binding inhibition; Potency, µM (series often up to 46.1 µM), most hits filed as inhibitors; HeLa A3G-eYFP + Vif (tagged APOBEC3G with the HIV-1 protein that degrades it), YFP fluorescence, overnight; hit rate 0.076% among 410,000; also: nearly all actives have a fitted effect of over 60% in size
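Read-out is eYFP fluorescence (Ex 488/Em 500-530) from Vif-expressing HeLa A3G-eYFP cells; more signal means A3G escaped Vif-mediated degradation. Cells plated overnight, compound pinned in, incubated overnight at 37 deg C.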
Vif-A3F inh: inhibitors of Vif-A3F interaction; hit rate 0.2% among 390,000; HeLa A3F-eYFP + Vif (tagged APOBEC3F with the HIV-1 protein that degrades it), YFP fluorescence increase; Potency, µM (top dose mostly 46.1 µM); also: nearly all actives have a fitted effect of over 65% in size
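HeLa cells stably expressing Vif plus C-terminally eYFP-tagged A3F were seeded, incubated overnight at 37 deg C, dosed with compound, incubated overnight again at 37 deg C. Yellow fluorescence (Ex 488/Em 500-530) reported blocked Vif-mediated A3F-eYFP degradation.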
PINK1 modulator: modulators of PINK1 expression | hit rate 0.2% among 410,000 | PINK1 immunofluorescence, high-content cytometry, 24 h | Potency, µM (highest dose often 76.6 µM), hits mostly activators; active = well fitted activation curve with a large enough effect; inconclusive = small, poorly fitted or top-dose-only effect; cell line not stated here; also: nearly all actives have a fitted effect of over 65% in size
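Stable cell line treated 24 h with compounds at 5 concentrations (CCCP controls), then fixed and immunostained for PINK1 plus nuclear and cell stains; PINK1 immunofluorescence quantified by laser-scanning microplate cytometry.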
Of the large screens only hits and unclear results are named; the others gave an inactive call. In the library only some 0.7% were active in any assay of this set; here they are far more common. Unless noted, calls follow the shape of the dose curve; as a rule, active = well fitted curve in the direction sought with a large enough effect; inconclusive = small, poorly fitted or top-dose-only effect, or another doubt; inactive = no such curve, though single readings can be large; an effect the other way counts as inactive or inconclusive.

Nc1nc2ccc(O)cc2s1	GLS inh 12.6µM
CCN(CC)c1ccc2cc(-c3nnc(-c4ccncc4)o3)c(=O)oc2c1	Epigenetic reg 0.56µM, PINK1 modulator inconclusive
c1ccc(-c2ncnc3nc4n(c23)CCC4)cc1	PINK1 modulator 7.94µM
Cc1onc(-c2c(F)cccc2Cl)c1C(=O)Nc1ccc(S(=O)(=O)N2CCOCC2)cc1	none (no result: Epigenetic reg)
CN1CC=C2C(C#N)=C(N)C(C#N)(C#N)C(c3cccc(Cl)c3Cl)C2C1 (stereo not drawn)	Vif-A3F inh inconclusive, PINK1 modulator 14µM
CN1/C(=C\C=C(C#N)C#N)C(C)(C)c2ccccc21	Epigenetic reg 25.1µM, Vif-A3F inh 11.2µM
Cc1ccc(O)c(NC(=S)NC(=O)/C=C/c2ccco2)c1	Vif-APOBEC3G blk inconclusive
c1ccc2c(-c3nc4ccccc4[nH]3)cccc2c1	Vif-APOBEC3G blk 6.3µM (no result: Epigenetic reg)
COc1ccc(-n2c3c(c(=O)[nH]c2=O)C(C(F)(F)F)(C(F)(F)F)N=C(CC(C)C)N3)cc1	none
Cc1ccc(N=C2NC(=O)/C(=C/c3cn(C)c4ccccc34)S2)cc1C	Vif-APOBEC3G blk 8.9µM, Vif-A3F inh inconclusive
CCOC(=O)C1=C(Cc2ccc(OC)cc2)C(=O)c2ccccc2C1=O	Epigenetic reg inconclusive, Vif-APOBEC3G blk inconclusive, Vif-A3F inh inconclusive
S=C(Nc1cccc2ccccc12)NN1CCOCC1	none
CSC1CCCCC1(O)CSc1nc2ccccc2o1 (stereo not drawn)	GLS inh 12.6µM (no result: PINK1 modulator)
COc1ccc(Cl)cc1NC(=O)C/C(C)=N/NC(=O)c1ccccc1[N+](=O)[O-]	none (no result: Epigenetic reg)
Oc1ccccc1C(Nc1nccs1)c1ccc2cccnc2c1O (stereo not drawn)	GLS inh 15.8µM, Vif-APOBEC3G blk inconclusive, Vif-A3F inh inconclusive
CC[n+]1c(/C=C/c2c[nH]c3ccccc23)ccc2cc(C)ccc21	Epigenetic reg 4.47µM, Vif-APOBEC3G blk inconclusive
O=[N+]([O-])c1cccc(N/N=C/c2cccc(O)c2O)c1	GLS inh 7.94µM
COc1ccc(NC(=O)CC2C(=O)N(C)C(=S)N2CCc2ccccc2F)cc1 (stereo not drawn)	PINK1 modulator 15.8µM
O=S(=O)(Nc1nc2ccccc2nc1N1CCN(c2ccccn2)CC1)c1ccc(Cl)cc1	Vif-APOBEC3G blk inconclusive, Vif-A3F inh 7.9µM
Cc1nc2cc(NC(=O)[C@@H]3C[C@@H](Sc4ccccn4)CN3Cc3ccccc3F)ccc2s1	none (no result: GLS inh, Epigenetic reg, Vif-APOBEC3G blk, Vif-A3F inh)
COc1cccc(-c2ccnc(-n3ncc(C(=O)NCc4cccnc4)c3C3CC3)n2)c1	none (no result: GLS inh, Epigenetic reg, Vif-APOBEC3G blk, Vif-A3F inh)
CCn1c2ccccc2c2cc(NC(C)=O)ccc21	none
CCN(CC)c1ccc2cc(-c3nc(-c4ccccc4F)no3)c(=O)oc2c1	Epigenetic reg 13µM, Vif-A3F inh inconclusive
COc1ccc(CNC(=O)c2[nH]c(C(F)(F)F)nc2-c2ccccc2)cc1OC	none (no result: Epigenetic reg, Vif-A3F inh)
COc1cccc(-c2nc3cc4c(cc3cc2CN(C(=O)c2cc(C)nn2C)C2CC2)CCC4)c1OC	none (no result: GLS inh, Epigenetic reg, Vif-APOBEC3G blk, Vif-A3F inh)
COc1ccc(NC(=O)CC2C(=O)N(c3ccc(Cl)cc3)C(=S)N2CCc2ccccn2)cc1 (stereo not drawn)	PINK1 modulator 28.2µM
C=CC(=O)N1C/C(=C/c2ccc(F)cc2)C(=O)/C(=C\c2ccc(F)cc2)C1	GLS inh 10µM, Vif-APOBEC3G blk inconclusive, Vif-A3F inh inconclusive (no result: Epigenetic reg)
CS(=O)(=O)N1CCN(c2ccc(NC(=O)c3ccc(-c4ccc(Cl)cc4)o3)cc2)CC1	PINK1 modulator 14.1µM
CC(=O)Nc1ccc2sn(-c3ccccc3)c(=O)c2c1	GLS inh 6.31µM, Vif-A3F inh inconclusive (no result: Epigenetic reg)
COC(=O)c1ccccc1NC(=O)c1ccccc1SC	none
CC(=O)Nc1sc2c(c1C#N)CCN(Cc1ccccc1)C2	none (no result: Epigenetic reg)
N#Cc1ccc2sn(-c3ccccc3)c(=O)c2c1	GLS inh 6.31µM, Vif-A3F inh inconclusive (no result: Epigenetic reg)
CC(C)(S)C(=O)NC(CS)C(=O)O (stereo not drawn)	none (no result: Epigenetic reg, Vif-APOBEC3G blk, Vif-A3F inh, PINK1 modulator)
